From PubChem BioAssay
Where “and” joins values, the source holds several entries; their conditions need not be identical. Identical values can stand only once.

Tests used:
[1] = test system: Botulinum neurotoxin type F light chain protease (Clostridium botulinum); test: Clostridium botulinum type F light chain protease inhibitors, microsphere substrate cleavage, validation (AID 588459); conditions: multiplex microsphere protease substrate cleavage assay, flow cytometry; at 10 µM; active compounds read high
[2] = target: Botulinum neurotoxin type A (Clostridium botulinum) (UniProt P0DPI0); test: BoNT/A light chain protease inhibitors, biochemical, multiplex microsphere flow cytometry, validation set (AID 588460); conditions: at 10 µM, active compounds read high
[3] = target: Lethal factor (Bacillus anthracis) (UniProt P15917); test: Bacillus anthracis lethal factor inhibition, microsphere flow cytometry protease assay, validation at 10 µM (AID 588461); conditions: multiplex microsphere protease cleavage assay, active compounds read high

Measured: inhibition

NCCc1ccc(O)c(O)c1
inactive: [1] -6.2% | [2] -3.5% | [3] -8.7%

CC1(C)CC(c2csc(N)n2)CCO1 (centres undefined)
inactive: [1] -0.4% | [2] -1% | [3] -8.4%

CC(C)NC(=O)C1(c2ccccc2)CCOCC1
inactive: [1] -2.6% | [2] -0.5% | [3] -2.6%

COc1cc2c(cc1OC)C(c1cc(OC)c(OC)c(OC)c1)NCC2 (centres undefined)
inactive: [1] 2.3% | [2] -0.2% | [3] 6.9%

CC1(C)[C@@H](O)CC[C@]2(C)[C@H]3C(=O)C=C4[C@@H]5C[C@@](C)(C(=O)O)CC[C@]5(C)CC[C@@]4(C)[C@]3(C)CC[C@@H]12
inactive: [1] 4.4% | [2] -1.5% | [3] -0.5%

CC1CC(OC(=O)C(O)c2ccccc2)CC(C)(C)N1C (centres undefined)
inactive: [1] -2.4% | [2] -1.7% | [3] -6.1%

O=C(O)c1ccccc1C(=O)OCCCCOC(=O)c1ccccc1C(=O)O
inactive: [1] 5.9% | [2] -0.6% | [3] 3.5%

O=[N+]([O-])c1cc(/C=N/n2cnnc2)ccc1N1CCCC1
inactive: [1] -0.9% | [2] -0.6% | [3] -3.3%

CC1(C)S[C@@H]2[C@H](NC(=O)C(C(=O)O)c3ccccc3)C(=O)N2[C@H]1C(=O)O (some centres undefined)
inactive: [1] 3.8% | [2] 1.2% | [3] -6.1%

OCCN(CCO)c1ccc2ccccc2c1
inactive: [1] -1.3% | [2] -1.2% | [3] -6.6%

Cc1ccsc1C1NC(=O)c2ccccc2N1 (centres undefined)
inactive: [1] -6.7% | [2] -1.3% | [3] -5.3%

O=C1c2cccc3cccc(c23)C(=O)N1c1ccccn1
inactive: [1] -2.7% | [2] 0.1% | [3] 1.1%

CN(CCc1cnn(C)c1)Cc1nc(CC2CC2)no1
inactive: [1] 0.2% | [2] 0.4% | [3] 7%

CN(C)C(=O)Oc1cccc([N+](C)(C)C)c1
inactive: [1] 0.7% and -1.3% | [2] 0.2% and -0.7% | [3] 1.5% and 2.9%

Cc1cccc(N2C(=O)C3C(c4ccccc4)OC4(C(=O)c5ccccc5C4=O)C3C2=O)c1 (centres undefined)
inactive: [1] 4.6% | [2] 1% | [3] -3.5%

CN1CCN(CCCN2c3ccccc3Sc3ccc(Cl)cc32)CC1
inactive: [1] -3.9% | [2] -3.2% | [3] -10.3%

Cc1oncc1C(=O)Nc1ccc(C(F)(F)F)cc1
inactive: [1] 0.9% | [2] 0.7% | [3] 2.2%

C/C=C/Cn1c(SC)nc2c1c(=O)[nH]c(=O)n2C
inactive: [1] -2.2% | [2] 0.9% | [3] -3.1%

COc1cccc(N2CC34C=CC(O3)C(C(=O)O)C4C2=O)c1 (centres undefined)
inactive: [1] 3.9% | [2] 0.3% | [3] 6%

COc1ccc2c(CC(=O)NCC3CCC(C(=O)O)CC3)cc(=O)oc2c1 (centres undefined)
inactive: [1] 1% | [2] -0.1% | [3] 3.6%

CCCOc1ccc(-c2cc(C(=O)NCC3CCCO3)c3ccccc3n2)cc1 (centres undefined)
inactive: [1] -0.2% | [2] -0.7% | [3] -5.1%

O=C(Cc1cccc2ccccc12)N1CC[C@@]2(O)CCCC[C@H]2C1
inactive: [1] 2.2% | [2] 0.2% | [3] -5.4%

COC(=O)C1[C@H]2C(=O)N(Cc3cccs3)C[C@]23C=C[C@H]1O3 (some centres undefined)
inactive: [1] -0.5% | [2] -0.7% | [3] -4%

Cc1nc(-c2coc3c(CN(C)C)c(O)ccc3c2=O)cs1
inactive: [1] -2.2% | [2] -0.6% | [3] 10.3%

Fc1ccc(NC(=S)Nc2ccccc2Cl)cc1
inactive: [1] 1.8% | [2] -0.7% | [3] -3.5%

CN(CCO)CC(O)Cn1cnc2c1c(=O)n(C)c(=O)n2C (centres undefined) (tested in a mixture with another compound)
inactive: [1] -0.4% | [2] 1.1% | [3] -3.6%

Cc1oc2cc(O)ccc2c(=O)c1Oc1ccccc1Br
inactive: [1] -1.1% | [2] -0.5% | [3] -0.7%

Cc1cccc(-n2c(Cc3ccccc3)n[nH]c2=S)c1
inactive: [1] -1.9% | [2] -0.5% | [3] -2.9%
